Reference: PubChem BioAssay (Tox21)
Records with an inconclusive call do not appear. Entries that show only a call come without a potency. The source made the active and inactive calls. Calls come from the whole dose curve; as a rule, active = well fitted activation curve with a large enough effect in the repeat runs; inconclusive = weak or mixed curves; inactive = flat fitted curve, though single readings scatter.

Assay: A CellTox Green Cytotoxicity Assay to monitor cytotoxicity in HEK293 cells - 40 hour (AID 1224871); note: nearly all actives have a fitted effect of over 45% in size
Conditions: CellTox Green fluorescence; series mostly up to 76.8 µM
Text: National Center for Advancing Translational Sciences [NCATS]
NIH Chemical Genomics Center [NCGC]
U.S. Environmental Protection Agency [EPA]
National Institutes of Environmental Health Sciences [NIEHS]
National Toxicology Program [NTP]
Cell-based models are critical for drug discovery. Determining the natural cytotoxic effects resulting from test compounds is an essential research activity. A CellTox Green Cytotoxicity Assay to monitor cytotoxicity in real time of continues cell culture during 40 hours of the compound treatment was used to screen Tox21 10K library compounds in Hek293 cells. CellTox Green Cytotoxicity Assay is a nonlytic, homogeneous, biofluorescent method to measure cytotoxicity in cell culture after experimental manipulation. The assay system uses a proprietary asymmetric cyanine dye that is excluded from viable cells but preferentially stains the dead cell's DNA. […] Viable cells produce no appreciable increases in fluorescence. Therefore, the fluorescence signal produced by the binding interaction with dead cell DNA is proportional to cytotoxicity.
The mixture of Hek293 cell suspension and reagents were dispensed at 600cells/6 ul/well in 1536-well tissue culture treated black solid bottom plates using a Multidrop dispenser. After the assay plates were incubated at a 37 C/5% CO2 incubator for 5 hours, 23 nL of compounds dissolved in DMSO, positive and negative controls was transferred to the assay plate by a pintool work station. The plates were incubated at 37 C for 40 hours. The fluorescence intensity were measured at 0h, 8h, 16h, 24h, 32h and 40h time points using ViewLux plate reader during compound treatment.
Potency is the fitted concentration of half-maximal effect.

SMILES | Potency
O=C1Cc2cc(Cl)ccc2N1 | inactive
CCCCOc1ccc(OCCCN2CCOCC2)cc1 | inactive
CCn1cc(C(=O)O)c(=O)c2cc(F)c(N3CCNCC3)cc21 | inactive
CCCC(=O)C(=O)O | inactive
Cc1ccc(C(C)(C)O)cc1 | inactive
Nc1cccc2c1CN(C1CCC(=O)NC1=O)C2=O (stereo not given) | inactive
O=c1[nH]ncc2ccccc12 | inactive
O=C1c2ccccc2C(=O)N1CCc1noc(-c2ccc(CN3CCCCCC3)s2)n1 | 40 µM (active)
CCOc1ccc(Cc2nccc3cc(OCC)c(OCC)cc23)cc1OCC | inactive
CCC1NC(=O)c2cc(S(N)(=O)=O)c(Cl)cc2N1 (stereo not given) | inactive
C[C@@H](O)[C@H]1C(=O)N2C(C(=O)O)=C([C@H]3CCCO3)S[C@H]12 | inactive
CN1C(=O)N(c2ccccc2Br)Cc2cnc(Nc3ccc4c(c3)OCC(CO)O4)nc21 (stereo not given) | inactive
C[C@H]1C[C@H](O)c2ccsc2S1(=O)=O | inactive
CC[C@]1(O)C[C@H]2CN(CCc3c([nH]c4ccccc34)[C@@](C(=O)OC)(c3cc4c(cc3OC)N(C=O)[C@H]3[C@@](O)(C(=O)OC)[C@H](OC(C)=O)[C@]5(CC)C=CCN6CC[C@]43[C@@H]65)C2)C1 | inactive
CCCCCC[C@@H](O)C/C=C\CCCCCCCC(=O)OCC(O)CO (stereo not given in full) | inactive
Nc1ncnc2c1ncn2[C@H]1CC[C@@H](CO)O1 | inactive
CC1=C(Br)C(=O)C(Br)=C/C1=C(/c1ccccc1S(=O)(=O)O)c1cc(Br)c(O)c(Br)c1C | inactive
O=C1c2ccccc2C(=O)C1c1ccc(Br)cc1 | inactive
CCCCC(CC)CN (stereo not given) | inactive
OCCN1CCN(CCCN2c3ccccc3Sc3ccc(Cl)cc32)CC1 | 26.8 µM (active)

SMILES | Potency
CCOC(=O)c1ccc(C#Cc2ccc3c(c2)C(C)(C)CCS3)nc1 | inactive
CC1(C)[C@H](C(=O)O)N2C(=O)C[C@H]2S1(=O)=O | inactive
O=c1cc(-c2ccccc2)oc2cc(O)cc(O)c12 | inactive
COC(=O)c1nc(Cl)c(Cl)nc1N | 13.4 µM (active)
Cc1[nH]cnc1CN1CCc2c(c3ccccc3n2C)C1=O | inactive
CCC1(CO)COCOC1 | inactive
CCOC(=O)c1ccccc1C(=C1C=C(Br)C(=O)C(Br)=C1)c1cc(Br)c(O)c(Br)c1 | inactive
O=C(O)C[C@H](NC(=O)OCc1ccccc1)C(=O)O | inactive
C=CC(=O)[O-].C=CC(=O)[O-].[Zn+2] | inactive
NCCNCCO | inactive
CCOc1ccccc1O[C@H](c1ccccc1)[C@H]1CNCCO1 | inactive
O=C(O)CCc1nc(-c2ccccc2)c(-c2ccccc2)o1 | inactive
O=C(O)CCCCCCCCCCCBr | inactive
N#CCCN(CCO)CCO | inactive
CC(C)=CCC/C(C)=C/CC/C(C)=C/CCC(=O)OC/C=C(\C)CCC=C(C)C | inactive
O=C(OC(=O)c1ccccc1)c1ccccc1 | inactive
CCCCCCCCC(CCCCCC)C(=O)O (stereo not given) | inactive
C=C1CCC2CC1C2(C)C (stereo not given) | inactive
CCCCCCCCN | inactive
Oc1cccc(Nc2ccccc2)c1 | inactive
